# The source made the active and inactive calls. How the source made its calls: active means hit-call score of the fitted dose curve at least 0.9, where 1 is the maximum; inactive means score below 0.9.
# Target: Hepatocyte nuclear factor 6 (Homo sapiens) (UniProt Q9UBC0)
# Assay: ATG_HNF6_CIS: Attagene CIS-FACTORIAL HepG2 Assay for human Hepatocyte Nuclear Factor 6 (HNF6) (AID 2282952)
# Conditions: HepG2 Attagene cis-factorial HNF6 reporter transcription; actives raise or lower the signal
# How it was run: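 Readout: fluorescent reporter-transcript fragments resolved by capillary electrophoresis after RT-PCR, reflecting endogenous factor activity in transfected HepG2. Exposure 24 h. Gain or loss of signal fitted bidirectionally against DMSO.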
# Hepatocyte nuclear factor 6 (Homo sapiens), sequence (Q9UBC0 whole entry, looked up): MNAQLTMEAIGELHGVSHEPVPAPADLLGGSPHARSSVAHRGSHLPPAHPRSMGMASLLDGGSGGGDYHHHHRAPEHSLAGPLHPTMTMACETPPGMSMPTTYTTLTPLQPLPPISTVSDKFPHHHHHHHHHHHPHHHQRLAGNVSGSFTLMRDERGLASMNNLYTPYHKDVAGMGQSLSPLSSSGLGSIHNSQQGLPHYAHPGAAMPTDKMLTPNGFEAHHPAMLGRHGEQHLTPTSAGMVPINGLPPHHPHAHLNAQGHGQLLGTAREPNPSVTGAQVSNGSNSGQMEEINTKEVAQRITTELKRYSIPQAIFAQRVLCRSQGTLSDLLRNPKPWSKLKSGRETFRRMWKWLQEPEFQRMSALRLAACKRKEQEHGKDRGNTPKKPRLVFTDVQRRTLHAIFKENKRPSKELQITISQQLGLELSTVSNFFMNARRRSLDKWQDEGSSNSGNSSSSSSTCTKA
row,Structure (SMILES),outcome
1,Nc1ccc(S(=O)(=O)Nc2nccs2)cc1,inactive
2,C=C(C)C(=O)OCC(F)(F)C(F)(F)C(F)(F)F,inactive
3,O=P(O)(O)OCCC(F)(F)C(F)(F)C(F)(F)C(F)(F)C(F)(F)C(F)(F)F,inactive
4,CC(=O)Nc1ccc(N=Nc2cc(C)ccc2O)cc1,inactive
5,FC(F)(F)C(F)(F)C(F)(F)C(F)(F)CCI,inactive
6,CCc1c(Br)c(Br)c(Br)c(Br)c1Br,inactive
7,CC(C)(C)c1ccc(OC2CCCCC2O)cc1 (stereo not given),inactive
8,CC(C)OC(=O)c1ccccc1C(=O)OC(C)C,inactive
9,OC[C@@H](O)[C@@H](O)[C@H](O)[C@@H](O)CO,inactive
10,CN(C)Cc1ccccc1O,inactive
11,CCc1ccc(C(c2ccc(CC)cc2)C(Cl)Cl)cc1,inactive
12,CC(C)c1ccccc1N,inactive
13,C1COCCN1,inactive
14,COC(=O)CCC(F)(F)C(F)(F)C(F)(F)C(F)(F)F,inactive
15,C=CC(=O)OCC(F)(F)C(F)(F)C(F)(F)C(F)(F)C(F)(F)C(F)(F)C(F)(F)F,inactive
16,O=S(=O)(O)c1ccc2ccccc2c1,inactive
17,CCCCC(CC)COP(=O)(O)OCC(CC)CCCC (stereo not given),inactive
18,COC(=O)C1CCC(C(=O)OC)CC1 (stereo not given),inactive

row,Structure (SMILES),outcome
1,Nc1cc(Cl)c(N)c(Cl)c1,inactive
2,O=C(O)C(F)(F)C(F)(F)OC(F)(F)F,inactive
3,CC(C)=CCCC(C)CCOC(=O)C(C)C (stereo not given),inactive
4,N=C(N)C(F)(F)C(F)(F)C(F)(F)C(F)(F)C(F)(F)C(F)(F)C(F)(F)F,inactive
5,O=C(Cl)C(F)(F)C(F)(F)C(F)(F)C(F)(F)C(F)(F)C(F)(F)C(F)(F)C(F)(F)F,inactive
6,C=CC(F)(F)C(F)(F)C(F)(F)C(F)(F)C(F)(F)C(F)(F)C(F)(F)C(F)(F)F,inactive
7,CS(C)(=O)=O,inactive
8,O=C(O)C(F)(F)C(F)(F)C(F)(F)C(F)(F)C(F)(F)C(F)(F)C(F)(F)C(F)(F)C(F)(F)C(F)(F)C(F)(F)C(F)(F)F,inactive
9,O=C(O)C(F)(F)C(F)(F)C(F)(F)C(F)(F)F,inactive
10,Cc1ccc(S(=O)(=O)OCC(F)(F)C(F)(F)C(F)(F)C(F)(F)C(F)(F)C(F)F)cc1,inactive
11,Cc1ccc(S(=O)(=O)NCl)cc1,inactive
12,C=C(C)C(=O)OCC(F)(F)C(F)(F)C(F)(F)C(F)(F)C(F)(F)C(F)(F)C(F)(F)F,inactive
13,FC(F)(F)C(F)(F)C(F)(F)C(F)(F)C(F)(F)C(F)(F)CCS,inactive
14,CCCCCC=O,inactive
15,CCCCCCCCC(F)(F)C(F)(F)C(F)(F)C(F)(F)C(F)(F)C(F)(F)F,inactive
16,Cc1cc(C)cc(O)c1,inactive
17,O=S(=O)(OCCOC(F)(F)F)C(F)(F)F,inactive
